Experimental findings from PubChem BioAssay are described below.

Inconclusive results are not listed. Active and inactive are the calls of the source. Unless noted, how the calls were made is not given here.

The nature of assay [1]: OD615 S. cerevisiae growth inhibition, permissive medium, pilot counter-assay, permissive growth control for S. cerevisiae lifespan shortening project (AID 705;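 active means growth inhibition above 25% in both replicates, a cutoff set 3 SD above the mean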). Conditions: OD615, 24 h, at 10 µM, stronger effect = higher value.
The nature of assay [2]: Restrictive medium S. cerevisiae growth inhibition, OD615, pilot screen of yeast lifespan reduction project, restrictive growth control (AID 706;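 active means growth inhibition above a set limit, 3 SD over mean compound inhibition, in both replicates, cut at about 43% in these data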;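 further: modified DeaD lifespan yeast strain shifted to restrictive glucose medium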). Conditions: OD615, 48 h, at 10 µM, stronger effect = higher value.
Assay [3] can be described thus: viability gain of MRP-1-high H69AR cells under doxorubicin, pilot screen, MRP-1 activator project, CellTiter-Glo, duplicate (AID 807;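 active means viability increase at or above a cutoff of the median across tested compounds plus 3 SD, cut at about 8.5% in these data, passing the limit was not always enough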;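 further: compound pretreatment 18-22 h then 72 h combined with doxorubicin; 0% = doxorubicin alone and 100% = vehicle without doxorubicin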). Conditions: H69AR viability with doxorubicin, CellTiter-Glo luminescence; at 10 µM; stronger effect = higher value. For orientation: ATP-based viability assays read luminescence as a measure of living cells.
Assay [4] is described as follows: growth suppression of PTEN-deleted HCT116, pilot screen, cell-based, HCT116 clonal line, CellTiter-Glo (AID 824;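 active means viability at or below 27.92% in each of two runs, the all-compound median minus 4 SD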;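 further: 0% = 20 µM Hyamine control and 100% = vehicle cell control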). Conditions: 60 h, at 10 µM, stronger effect = lower value.
A short description of assay [5]: inhibitors of the yeast RAM network, pilot screen, dse1pr::URA3 reporter, 5-FOA selection (AID 869;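 active means inhibition over a set limit, the all-compound mean plus 3 SD, in both replicate runs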;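 further: 0% = DMSO wells with no growth and 100% = 10 µM 1-NA-PP1 with full growth; RAM network block rescues cells from 5-FOA so hits raise OD615 growth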). Conditions: S. cerevisiae dse1pr::URA3 5-FOA growth, OD615, 2 d, at 10 µM, stronger effect = higher value.
A short description of assay [6]: RAM signaling pathway blockade in yeast – S. cerevisiae, Pdr1DBD-CYC8 efflux-inhibited sensitized strain, primary screen (AID 1298;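 active means RAM network inhibition above 8.4% in each of two replicates, 3 SD over the compound average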;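 further: 0% = DMSO untreated cells without growth and 100% = 10 µM 1-NA-PP1 full growth; higher means more yeast growth rescued from 5-FOA killing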). Conditions: S. cerevisiae cbk1-as DSE1-URA3 strain, 5-FOA growth OD615, 2 d; at 50 µM; stronger effect = higher value.
The nature of assay [7]: growth suppression of beta-catenin knockout HCT116, pilot screen, human colon tumor cells (AID 823;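 active means cell viability at or below a set limit in both duplicate runs, the limit being the all-compound median minus 4 SD, cut at about 23% in these data, passing the limit was not always enough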;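 further: 0% = wells killed by 20 µM Hyamine and 100% = untreated DMSO cell wells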). Conditions: CellTiter-Glo, 60 h, at 10 µM, stronger effect = lower value.
Assay [8] can be described thus: Recombinant Mtb pantothenate synthetase (PanC) inhibitors, coupled enzyme, confirmatory (AID 375).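 On inhibition: 0% = full reaction with vehicle and 100% = no enzyme background.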 Conditions: coupled enzyme assay; measured here: coupling enzymes IC50 repeat trials unless noted.
Assay [9] deals with Pantothenate synthetase (Mycobacterium tuberculosis (strain ATCC 25618 / H37Rv)) (UniProt P9WIL5). The description is as above. Conditions: coupled enzyme assay; at 10 µM, stronger effect = higher value.
The nature of assay [10]: SK-BR-3 cell growth inhibitors, pilot screen, 24 h, human (AID 572;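 active means viability at or below 10% of carrier control in both of two separate runs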;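 further: compound exposure lasted between 18 and 24 h rather than exactly 24 h; 100% = carrier-treated control wells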). Conditions: SK-BR-3 viability, CellTiter-Glo luminescence, at 10 µM, stronger effect = lower value.
The nature of assay [11]: HUVEC growth inhibition – cell-based, human, primary screen (AID 575;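 active means viability at or below 30% in both replicate assays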;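 further: 100% = median of untreated cell wells with 0.1% DMSO on each plate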). Conditions: HUVEC proliferation, CellTiter-Glo luminescence, 72 h; at 10 µM; stronger effect = lower value.
Assay [12] is described as follows: reversal of MRP1-mediated doxorubicin resistance, pilot screen, H69AR cells, doxorubicin co-treatment (AID 601;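 active means viability loss from added drug above about 55%, and viability with drug at most 40%, in both replicates, limit read from the data, passing the limit was not always enough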). Conditions: CellTiter-Glo, 72 h, at 10 µM.
The nature of assay [13]: 384-well plate pilot, post-Golgi transport modulator project, inhibition of yeast transport mutant growth (AID 636; in the data active means inhibition above about 31%). Conditions: absorbance 615 nm, about 18 h, stronger effect = higher value.
Assay [14] can be described thus: growth suppression of yeast trafficking mutant, preliminary HTS, modulators of trafficking downstream of Golgi apparatus project, 1536-format plate, OD 615 nm (AID 637; in the data active means inhibition above about 30%). Conditions: yeast transport mutant growth, absorbance 615 nm, 18 h; stronger effect = higher value.

Pantothenate synthetase (Mycobacterium tuberculosis (strain ATCC 25618 / H37Rv)), sequence (P9WIL5 whole entry, looked up): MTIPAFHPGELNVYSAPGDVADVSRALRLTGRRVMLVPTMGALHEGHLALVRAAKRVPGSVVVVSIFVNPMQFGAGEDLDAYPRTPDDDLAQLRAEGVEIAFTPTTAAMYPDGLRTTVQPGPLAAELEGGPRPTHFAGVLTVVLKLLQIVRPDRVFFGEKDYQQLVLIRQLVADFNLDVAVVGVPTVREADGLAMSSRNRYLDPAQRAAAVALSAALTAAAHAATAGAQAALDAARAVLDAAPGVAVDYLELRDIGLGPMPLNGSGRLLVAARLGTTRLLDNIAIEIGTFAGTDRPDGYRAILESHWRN

As to `Cc1c(C(=O)N2CCC3(CC2)OCCO3)oc2ccc(S(=O)(=O)N3CCOCC3)cc12`, the growth inhibition in assay [1] was -9.41% (inactive); in assay [2], -18.4% (inactive). The viability increase in [3] is -1.67% (inactive). In assay [4], the viability is 98.4% (inactive). Further, the inhibition in assay [5] is 1.09% (inactive). For the same molecule, in assay [6], the RAM network inhibition is 1.19% (inactive).
For the molecule `O=C(Nc1ccccc1OC(=O)N1CCCCC1)N1CCCCC1`, the growth inhibition in [1] is -8.28% (inactive); in assay [2], -4.06% (inactive). Further, the viability increase in assay [3] is -2.07% (inactive). Further, the viability is 97.4% (inactive) in assay [7] and 100% (inactive) in [4]. The inhibition in assay [5] is 0.8% (inactive). Besides, the RAM network inhibition in assay [6] is 3.27% (inactive).
Regarding `CC1(C)CC(n2[nH]c(=O)c3c2NC(=O)CSC3c2ccc(F)cc2)CCO1` (configuration not stated), the figures for the growth inhibition in assay [1] and in [2] were -12.3% (inactive) and -25.8% (inactive), respectively. In addition, the viability increase in [3] is -2.67% (inactive). Moreover, in assay [7], the viability is 95.8% (inactive). For the same molecule, the inhibition in [5] was -0.28% (inactive). Besides, in assay [6], the RAM network inhibition was 4.89% (inactive).
For `O=C(Cc1ccc(Br)cc1)N1CCN(Cc2ccccc2)CC1`, the results for the growth inhibition in [1] and in assay [2] were -2.42% (inactive) and -2.88% (inactive), respectively. Besides, the viability increase in assay [3] is -1.69% (inactive). Besides, the viability in assay [4] was 72.7% (inactive). Further, in assay [5], the inhibition was 1.23% (inactive). The RAM network inhibition in assay [6] is 5.41% (inactive).
In the case of `FC(F)(F)/C(=N\P(=S)(N1CCOCC1)N1CCOCC1)N1CCOCC1`, the growth inhibition is 6.63% (inactive) in assay [1] and -10.3% (inactive) in [2]. Further, in assay [3], the viability increase is -1.97% (inactive). For the same molecule, the viability in assay [7] was 94.9% (inactive). The inhibition in assay [5] was 1.79% (inactive). The RAM network inhibition in [6] was 5.4% (inactive).
`Cc1ccc(Cn2ccc(NC(=O)c3cc(-c4ccco4)on3)n2)cc1`: the IC50 in [8] is over 100 µM. For the same molecule, the outcome in assay [9] was inactive.
Take `Cc1ccc(Cn2ccc(NC(=O)c3cc(-c4cccc(Cl)c4)on3)n2)cc1`: in [8], the IC50 is over 100 µM. Also, in assay [9], the result was inactive.
For `COc1ccc(OC)c(-c2cc(C(=O)Nc3cc(C)n(Cc4ccc(Cl)cc4)n3)no2)c1` the same measures were over 100 µM and “inactive”.
As to `COc1ccc2c(c1)c(CC(=O)O)c(C)n2C(=O)c1ccc(Cl)cc1`, the inhibition in assay [9] is 5% (inactive).
On the same count and under the same terms, for `O=C(C1CCCO1)N1CCc2ccccc21` (configuration not stated) the value was 10% (inactive).
As for `Cc1cc(C(=O)Nc2cc(C)n(Cc3ccc(Cl)cc3)n2)no1`, the IC50 in assay [8] was over 100 µM. In addition, the inhibition in assay [9] was 3% (inactive).
Regarding `COc1ccc(-c2cc(C(=O)Nc3cc(C)n(Cc4ccc(Cl)cc4)n3)no2)cc1OC`, in assay [8], the IC50 was over 100 µM. The outcome in assay [9] was inactive.
The matching figures for `COc1ccc2c(c1)CCc1c(C(=O)Nc3cc(C)n(Cc4ccc(Cl)cc4)n3)noc1-2`: over 100 µM and “inactive”.
With `CCCCOC(=O)c1[nH]c2c(c1C)C(=O)CC(c1cc(OC)c(OC)c(OC)c1)C2` (configuration not stated), the inhibition in [9] was 10% (inactive).
For `COc1ccccc1-c1cc(C(=O)Nc2cc(C)n(Cc3ccc(Cl)cc3)n2)no1`, the IC50 in assay [8] is over 100 µM. Also, in assay [9], the result was inactive.
The matching figures for `Cc1ccccc1Cn1nc(C)c(NC(=O)c2noc3c2CC(C(C)(C)C)CC3)c1C` (configuration not stated): over 100 µM and “inactive”.
Consider `O=C(NCC1CCCO1)C1CCN(c2ccc(S(=O)(=O)N3CCCC3)cc2)CC1` (configuration not stated), for which, in [9], the inhibition is 0% (inactive).
For `Cc1ccc(Cn2ccc(NC(=O)c3noc4c3CCCC4)n2)cc1`, the IC50 in [8] was over 100 µM. Besides, in [9], the inhibition is 0% (inactive).
Consider `COc1ccc(-c2cc(C(F)(F)F)nc(N3CCN(c4ccc(F)cc4)CC3)n2)cc1OC`, for which the inhibition in [9] was 0% (inactive).
On to `Cc1cc(NC(=O)c2cc(-c3ccco3)on2)nn1Cc1ccc(Cl)cc1`, for which, in assay [8], the IC50 is over 100 µM. Also, the outcome in assay [9] was inactive.
Turning to `CCOC(=O)CSc1nn(C)c(=S)s1`, in [9], the inhibition was 6% (inactive).
As for `Cc1ccc(Cn2ccc(NC(=O)c3cc(-c4cccs4)on3)n2)cc1`, the IC50 in assay [8] was over 100 µM. For the same molecule, the inhibition in assay [9] is 3% (inactive).
`CC(=O)Nc1ccc(S(=O)(=O)N(C2=NCC(C)S2)c2ccccc2)cc1` (configuration not stated): the inhibition in assay [9] is 0% (inactive).
In the case of `Cc1cc(NC(=O)c2noc3c2CCCC3)nn1Cc1ccc(Cl)cc1`, the IC50 in assay [8] was over 100 µM. In addition, in [9], the result was inactive.
Consider `COc1ccc(N(C(=O)c2ccco2)C(C(=O)NC2CCCC2)c2ccc(N(C)C)cc2)cc1OC` (configuration not stated), for which the inhibition in assay [9] is 1% (inactive).
The same measure, in the same setting: to `CCOC(=O)c1cnc(-n2cc(C)cn2)nc1Nc1ccccc1OC` belongs 0% (inactive); to `CC1(C)CC(=O)C(C(=O)CCCCC(=O)C2C(=O)CC(C)(C)CC2=O)C(=O)C1`, 0% (inactive).
The same measure, in the same setting: to `COc1ccc(CCNC(=O)C2CCCN(c3nn4c(=O)cc(C)nc4s3)C2)cc1OC` (configuration not stated) belongs 0% (inactive).
Regarding `Cc1ccc(Cn2ccc(NC(=O)c3cc(-c4ccc(F)cc4)on3)n2)cc1`, the IC50 in assay [8] was over 100 µM. Besides, the outcome in assay [9] was inactive.
The matching figures for `Cc1ccccc1Cn1cc(NC(=O)c2noc3c2CC(C(C)(C)C)CC3)cn1` (configuration not stated): over 100 µM and “active”.
For the molecule `Cc1cc(C)n2cc(CSc3nnnn3C)nc2n1`, the inhibition in assay [9] was 0% (inactive).
Same read-out and setting: to `CC1/C(=N/O)C(CN(C)C)C2CC1C2(C)C` (configuration not stated) belongs 0% (inactive); to `Cn1c(=O)c(C(=S)NC(=O)C2CC2)c(N)n(Cc2ccccc2)c1=O`, 3% (inactive).
Turning to `Cc1ccc(Cn2ccc(NC(=O)c3cc(-c4ccc(Br)cc4)on3)n2)cc1`, the IC50 in [8] is over 100 µM. For the same molecule, the result in assay [9] was inactive.
The matching figures for `COc1ccc2c(c1)CCc1c(C(=O)Nc3ccn(Cc4ccc(C)cc4)n3)noc1-2`: over 100 µM and “inactive”.
Consider `CC(CN(C)Cc1ccccc1)OC(=O)c1ccc2c(c1)OCCO2` (configuration not stated), for which the inhibition in assay [9] is 0% (inactive).
Still for that read-out and setting: for `O=C(COc1ccccc1)N1CCN(c2ncnc3c2cnn3-c2ccccc2)CC1` the value was 0% (inactive).
Turning to `Cc1ccc(Cn2ccc(NC(=O)c3noc4c3CCCCC4)n2)cc1`, the IC50 in assay [8] was over 100 µM. Moreover, the outcome in [9] was inactive.
As for `Clc1cccc(Cl)c1COc1ccncc1`, in assay [9], the inhibition is 0% (inactive).
Turning to `Cc1cc(NC(=O)c2cc(-c3cccs3)on2)nn1Cc1ccc(Cl)cc1`, the IC50 in assay [8] was over 100 µM. Further, the outcome in assay [9] was inactive.
The matching figures for `Cc1ccc(Cn2ccc(NC(=O)c3cc(-c4ccccc4)on3)n2)cc1`: over 100 µM and “inactive”.
As for `O=c1c2ccccc2[se]n1-c1ccccc1`, in assay [8], the IC50 is 0.485 µM [measured here: coupling enzymes counter-screen IC50]. The viability in assay [10] was 67% (inactive); in [11], 42.1% (inactive); in [12] (H69AR cells + 2 uM doxorubicin, measured here: viability with 2 uM doxorubicin, stronger effect = lower value), 1.34%; in assay [12] (H69AR cells, compound alone cytotoxicity), 3.73%. In assay [12] (H69AR cells + 2 uM doxorubicin, stronger effect = higher value), the differential viability (reversal) was 2.39% (inactive). In addition, the values for the inhibition in assay [13] and in assay [14] were 0.65% (inactive) and -0.5% (inactive), respectively.
For `COc1cccc(-c2cc(C(=O)Nc3cc(C)n(Cc4ccc(Cl)cc4)n3)no2)c1`, in [8], the IC50 is over 100 µM. For the same molecule, the inhibition in [9] is 0% (inactive).
As to `Cc1nnc(SCCCn2c(N3CCCCC3)nc3c2c(=O)[nH]c(=O)n3C)s1`, the inhibition in assay [9] is 0% (inactive).

By viability is commonly meant the share of living cells, or the viability signal relative to a control. As a reminder, the inhibition is the relative decrease from the control value, in per cent. As usually defined, the IC50 is the point on the concentration scale where inhibition reaches its midpoint.
